Screening data as filed in PubChem BioAssay.
HT1080 IDH1KD tx = toxicity to HT-1080 IDH1 knockdown cells (counter line) | Potency, µM (series often up to 46.1 µM), inactives show at the top dose activity, negative = toxicity, usual class: cytotoxic | HT-1080 IDH1 knockdown viability, ATP luminescence, 48 h | hit rate 2% among 360,000;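 further: 0% = DMSO wells and -100% = cell-free medium wells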
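Using the IDH1-knockdown HT-1080 line run in the same batch and compound series as the NT line, viability after 48 h at 37 °C was determined by CellTiter-Glo luminescence and expressed as % activity.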
HT1080NT lethal = kills 2HG-producing HT-1080-NT fibrosarcoma cells | Potency, µM (series often up to 46.1 µM), inactives show at the highest dose activity, negative = less viability, hits mostly cytotoxic | hit rate 1.6% among 360,000 | HT-1080-NT fibrosarcoma viability, CellTiter-Glo ATP luminescence, 48 h | AID 686970;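 further: NT is the 2HG producing partner of a matched IDH1 knockdown line; 0% = DMSO-treated cells and -100% = media-only wells without cells; nearly all actives have a fitted effect of over 55% in size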
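A 48-hour cytotoxicity screen used HT-1080-NT cells plated 2 hours before compound delivery. ATP-based CellTiter-Glo luminescence measured viability, normalized to DMSO and no-cell controls.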
TDP1 cell CPT = growth inhibition of DT40 Tdp1-/-;hTDP1 cells with camptothecin (screen for TDP1 inhibitors) | chicken DT40 Tdp1-/-;hTDP1 cells + 20 nM CPT, ATP luminescence, 48 h | hit rate 12% among 420,000 | Potency, µM (series often up to 46.2 µM), inactives show at the top dose activity change, negative = growth inhibition, hits mostly inhibitors | AID 686979; further: nearly all actives have a fitted effect of over 55% in size
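Chicken DT40 Tdp1-/- cells complemented with human TDP1, 400 cells/well, exposed to compounds plus 20 nM camptothecin for at least 48 h at 37 C; viability read as ATP content by CellTiter-Glo luminescence.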
KB-3-1 tox = kills parental KB-3-1 adenocarcinoma cells. KB-3-1 viability, CellTiter-Glo ATP luminescence, 72 h. Potency, µM (doses to about 46.1 µM), hits mostly cytotoxic. hit rate 1.4% among 400,000. AID 1347075; further: nearly all actives have a fitted effect of over 60% in size
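Cells are dispensed, compounds pinned in, plates held at 37 °C for 72 h, then CellTiter-Glo is added and luminescence read after 10 minutes. Cell line: parental KB-3-1 in phenol-red-free DMEM, 10% FBS.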
TDP1 cell noCPT = qHTS for Inhibitors of human tyrosyl-DNA phosphodiesterase 1 (TDP1): qHTS in cells in absence of CPT; DT40 Tdp1-/- hTDP1 cells, no CPT, ATP luminescence, 48 h; Potency, µM (series often up to 46.2 µM), without a hit: at the highest dose activity change, negative = growth inhibition, usual class: inhibitors; hit rate 15% among 420,000; AID 686978, 2013; further: nearly all actives have a fitted effect of over 55% in size
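Growth kinetics read by CellTiter-Glo luminescence after ≥48 hr at 37 °C. Cells: DT40 Tdp1-/- stably carrying human TDP1, 400 per well, compound exposure in the absence of CPT (DMSO vehicle).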
KB-V1 MDR tox = KB-V1 MDR subline cytotoxicity. KB-V1 MDR cells viability, CellTiter-Glo, 72 h. Potency, µM (highest dose often 46.1 µM), usual class: cytotoxic. hit rate 3.4% among 400,000; further: nearly all actives have a fitted effect of over 60% in size
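qHTS viability screen in drug-selected KB-V1 MDR cells: 72 h compound treatment at 37 degrees C, ATP luminescence end point.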
* hit, by the source's call; i = inactive; ? = inconclusive; . = no result shown; ! = not confirmed by another sample. Compounds with a hit are over-represented: about 19% of the library has one in this group of screens. The call rests on the fitted dose curve; in most records, active means well fitted curve in the direction sought with a large enough effect; inconclusive means small, poorly fitted or top-dose-only effect, or another doubt; inactive means no such curve, though single readings can be large; an effect the other way counts as inactive or inconclusive. Unless noted, on the % scale 0 is the no-effect control and ±100 the full control effect; potency means the concentration at half of the fitted maximal effect.

SMILES	HT1080 IDH1KD tx	HT1080NT lethal	TDP1 cell CPT	KB-3-1 tox	TDP1 cell noCPT	KB-V1 MDR tox
COC(=O)CCSc1cc(NCCOC(C)=O)c([N+](=O)[O-])c2nonc12	?	20.6µM*	11.2µM*	i	17.8µM*	i
COc1cccc(NS(=O)(=O)c2ccc3[nH]cc(C(=O)N(C)Cc4ccco4)c(=O)c3c2)c1	?	0.4%	23.1µM*!	i	23.1µM*!	i
CCCOC(=O)NC1CCS(=O)(=O)C1 (configuration not stated)	10.4%	7.4%	3.7%	i	-1.6%	i
CN(CC(=O)Nc1cc(S(=O)(=O)N2CCCC2)ccc1Cl)Cc1nc2ccccc2c(=O)[nH]1	-7.7%	-4.8%	?	i	20.6µM*	i
CCCCCn1c(=O)[nH]c2cc(C(=O)NC(C)CC)ccc2c1=O (configuration not stated)	.	.	-1.4%	i	-1.1%	i
CC(=O)c1cccc(-c2cnc3c(NC=O)cc(-c4ccccc4F)cn23)c1	-22.7%	-24.3%	?	i	?	?
CCC(C)[C@@H](N)C(=O)N/N=C/c1ccc2ncccc2c1 (some centres not stated)	9.0%	4.7%	4.3%	i	13µM*	i
CC1CCN(S(=O)(=O)c2ccc3c(c2)oc(=O)n3CC(=O)NCc2ccc3c(c2)OCO3)CC1	0.7%	-0.2%	?	?	?	i
Cc1cc(O)c(C(=O)/C=C/c2cccc([N+](=O)[O-])c2)c(=O)o1	16.4%	0.8%	?	i	?	i
O=C(CSc1nccc(=O)[nH]1)NCc1ccc(Cl)cc1	7.5%	1.9%	-10.0%	i	12.2%	i
Cc1ccc(NC(=O)c2cc3c(s2)CCCC3)cc1	-7.6%	-27.1%	?	i	-30.0%	i
O=C(NC1CC2CCC(C1)N2Cc1nnnn1Cc1ccco1)NC12CC3CC(CC(C3)C1)C2 (configuration not stated)	1.9%	-7.4%	20.6µM*	i	18.4µM*	i
COc1ccc(C(=O)N2c3ccccc3C(C)(c3ccc(Cl)cc3)CC2(C)C)cc1 (configuration not stated)	.	.	?	.	16.4µM*	.
COc1cc(NS(=O)(=O)c2ccc(C)c(C)c2)c(OC)cc1Cl	-16.6%	-11.3%	18.4µM*	?	?	18.4µM*
O=C(CCNC(=O)c1ccccc1Cl)NNC(=O)c1ccccc1O	-13.3%	-5.7%	?	i	?	?
CC(=O)c1ccsc1B(O)O	.	.	-24.1%	i	-7.8%	i
CCC(Sc1nnc(-c2ccc(F)cc2)c(-c2ccc(F)cc2)n1)C(=O)NC1CCCC1 (configuration not stated)	.	.	-24.0%	i	?	i
FC(F)(F)c1cc(Sc2ccccc2)nc(-c2ccccn2)n1	?	12.6µM*	?	i	14.6µM*	?
COc1ccc(Oc2ccc(N/C=C3\CCCC3=O)cc2)cc1	-6.2%	-3.7%	?	i	25.9µM*	i
O=C1CC(NS(=O)(=O)c2cccs2)CN1c1cccc(F)c1 (configuration not stated)	9.2%	13.2%	?	i	?	i
Cc1ccccc1C[n+]1cccc2ccccc21	-9.2%	23.4%	?	?	14.6µM*	i
c1ccc(-c2noc(-c3ccc4ccccc4c3)n2)nc1	-24.9%	-19.0%	?	?	23.1µM*	5.8µM*
CCC(C)(C)NC(=O)c1cc(S(=O)(=O)N2CCc3ccccc32)cn1C	-2.9%	-2.9%	20.6µM*	?	14.6µM*	?
Cc1nc(N2CCOCC2)c2c(C(=O)N(C)c3ccccc3)c(C)oc2n1	.	.	0.8%	.	7.0%	.
CCOC(=O)C1(C)CCCN(C(=O)c2ccc(OC)cc2OC)C1 (configuration not stated)	16.5%	3.2%	5.9%	i	3.6%	i
Cc1cccc(N2CCN(C(=O)c3ccc(CS(=O)Cc4cccc(Cl)c4)o3)CC2)c1C (configuration not stated)	-2.5%	1.8%	?	i	?	i
